Measurements as given in PubChem BioAssay (Tox21).
Results filed as inconclusive are left out. The source made the active and inactive calls. Unless noted, calls come from the whole dose curve.

What was measured:
[1] = Nuclear factor erythroid 2-related factor 2/antioxidant responsive element (Nrf2/ARE) small molecule agonists: qHTS cell viability counter screen in human keratinocytes (AID 1919968; active = well fitted curve in the direction sought with a large enough effect in the repeat runs; an effect the other way counts as inactive or inconclusive; note: nearly all actives have a fitted effect of over 55% in size; note: potency is the fitted concentration of half-maximal effect)
Method in brief: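 HaCaT ARE reporter line, 1,500 cells/well; 5 h settle, 37 C/5% CO2; cpd in DMSO pinned; 23 h exposure; CellTiter-Fluor, 1 h; fluorescence.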

[2] = Nuclear factor erythroid 2-related factor 2/antioxidant responsive element (Nrf2/ARE) small molecule agonists: luciferase reporter gene qHTS assay in human keratinocytes (AID 1919969); note: nearly all actives have a fitted effect of over 35% in size
[3] = molecular target: Gonadotropin-releasing hormone receptor (Homo sapiens) (UniProt P30968); assay: Human gonadotropin-releasing hormone receptor (GnRHR) small molecule agonists, calcium flux assay in GnRHR-HEK293 cells (AID 1920063); note: nearly all actives have a fitted effect of over 35% in size; note: potency is the fitted concentration of half-maximal effect
Sequence of Gonadotropin-releasing hormone receptor (Homo sapiens) (P30968 whole entry, looked up): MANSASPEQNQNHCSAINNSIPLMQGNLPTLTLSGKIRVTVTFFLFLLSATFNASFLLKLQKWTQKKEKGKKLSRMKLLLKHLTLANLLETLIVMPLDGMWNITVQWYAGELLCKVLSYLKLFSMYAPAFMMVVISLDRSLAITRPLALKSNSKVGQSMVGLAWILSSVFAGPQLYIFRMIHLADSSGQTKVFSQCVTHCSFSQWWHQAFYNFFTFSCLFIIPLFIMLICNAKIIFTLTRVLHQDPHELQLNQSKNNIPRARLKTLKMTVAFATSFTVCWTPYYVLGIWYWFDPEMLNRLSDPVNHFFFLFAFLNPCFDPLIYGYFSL
Method in brief: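 GnRHR-HEK293, 1500 cells/well, 18 h 37 C/5% CO2; Ca dye 1 h 37 C; cpd pinned (DMSO), agonist mode; kinetic FL 480/540, 3 min, 1 s reads; 15 conc, n=3.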

[4] = molecular target: KiSS-1 receptor (Homo sapiens) (UniProt Q969F8); assay: Human kisspeptin (KISS1R) small molecule agonists, calcium flux assay in KISS1R-HEK293 cells (AID 1920064; active = well fitted curve in the direction sought with a large enough effect in the repeat runs; an effect the other way counts as inactive or inconclusive)
Sequence of KiSS-1 receptor (Homo sapiens) (Q969F8 whole entry, looked up): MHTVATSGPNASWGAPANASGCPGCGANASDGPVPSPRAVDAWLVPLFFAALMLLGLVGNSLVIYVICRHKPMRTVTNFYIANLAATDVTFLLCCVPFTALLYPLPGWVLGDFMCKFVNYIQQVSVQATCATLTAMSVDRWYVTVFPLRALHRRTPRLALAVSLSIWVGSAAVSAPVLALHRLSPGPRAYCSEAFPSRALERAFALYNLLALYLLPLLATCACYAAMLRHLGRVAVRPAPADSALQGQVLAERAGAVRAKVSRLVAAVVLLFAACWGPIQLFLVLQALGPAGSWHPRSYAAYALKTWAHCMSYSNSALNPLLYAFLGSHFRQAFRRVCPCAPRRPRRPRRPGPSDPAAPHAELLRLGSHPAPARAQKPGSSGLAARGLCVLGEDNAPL
Method in brief: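 Stable human KISS1R HEK293 line; 18 h plating, 37 C/5% CO2; calcium dye 1 h 37 C; compound pin transfer; kinetic fluorescence Ex/Em 480/540, 3 min.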

[5] = G protein-coupled receptor (GPCR) small molecule agonists, calcium flux assay: HEK293 wild type cell line counter screen (AID 1920065)
Method in brief: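 Kinetic fluorescence at Ex/Em 480/540, recorded every second over 3 min, served as the read-out after compound addition. Each compound was tested at 15 concentrations in triplicate on cells pre-loaded with calcium dye for 1 h.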

[6] = p53 small molecule agonists, cell-based qHTS assay with human liver microsomes (AID 1963577);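 note: p53 response element beta-lactamase reporter cells with liver microsomes plus NADPH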
Method in brief: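 Steps: plate p53RE-bla cells, incubate 5 h at 37 C; add compound in DMSO; add microsomes (0.5 mg/mL final) and NADPH (0.5 mg/mL final); incubate 16 h at 37 C; add LiveBLAzer, 2 h RT; read fluorescence.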

[7] = p53 small molecule agonists, cell-based qHTS assay with rat liver microsomes (AID 1963578)
Method in brief: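 Metabolic activation is supplied by rat liver microsomes with NADPH (each 0.5 mg/mL final). p53RE-bla cells incubate with compound 16 h at 37 C; reporter activity is measured by LiveBLAzer fluorescence.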

[8] = p53 small molecule agonists, cell-based qHTS assay with human liver microsomes: qHTS cell viability counter screen (AID 1963579); note: nearly all actives have a fitted effect of over 45% in size; note: potency is the fitted concentration of half-maximal effect
Method in brief: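 After the 460/530 nm beta-lactamase read, CellTiter-Glo was added to the same wells and luminescence measured after 30 min at room temperature, giving viability of p53RE-bla cells treated 16 h with compounds plus microsomes and NADPH.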

[9] = p53 small molecule agonists, cell-based qHTS assay with rat liver microsomes: qHTS cell viability counter screen (AID 1963580); note: nearly all actives have a fitted effect of over 45% in size; note: potency is the fitted concentration of half-maximal effect
Method in brief: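 HCT-116 p53RE-bla, 4,000 cells/well, 5 h pre-incubation; cpd + rat liver microsomes 0.5 mg/mL + NADPH 0.5 mg/mL (final); 16 h, 37 C; CellTiter-Glo, 30 min RT; luminescence.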

[10] = p53 small molecule agonists, cell-based qHTS assay: qHTS cell viability counter screen (AID 1963581); note: nearly all actives have a fitted effect of over 45% in size; note: potency is the fitted concentration of half-maximal effect
Method in brief: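 HCT-116 p53RE-bla cells, 4,000/well, plated 5 h before compound pin transfer; 16 h at 37 C; bla substrate 2 h RT; then CellTiter-Glo, 30 min RT, luminescence.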

[11] = molecular target: 5-hydroxytryptamine receptor 2A (Homo sapiens) (UniProt P28223); assay: 5-hydroxytryptamine receptor 2A (HTR2A) small molecule antagonists, cell-based qHTS assay (AID 1963586); note: nearly all actives have a fitted effect of over 45% in size; note: potency is the fitted concentration of half-maximal effect
Sequence of 5-hydroxytryptamine receptor 2A (Homo sapiens) (P28223 whole entry, looked up): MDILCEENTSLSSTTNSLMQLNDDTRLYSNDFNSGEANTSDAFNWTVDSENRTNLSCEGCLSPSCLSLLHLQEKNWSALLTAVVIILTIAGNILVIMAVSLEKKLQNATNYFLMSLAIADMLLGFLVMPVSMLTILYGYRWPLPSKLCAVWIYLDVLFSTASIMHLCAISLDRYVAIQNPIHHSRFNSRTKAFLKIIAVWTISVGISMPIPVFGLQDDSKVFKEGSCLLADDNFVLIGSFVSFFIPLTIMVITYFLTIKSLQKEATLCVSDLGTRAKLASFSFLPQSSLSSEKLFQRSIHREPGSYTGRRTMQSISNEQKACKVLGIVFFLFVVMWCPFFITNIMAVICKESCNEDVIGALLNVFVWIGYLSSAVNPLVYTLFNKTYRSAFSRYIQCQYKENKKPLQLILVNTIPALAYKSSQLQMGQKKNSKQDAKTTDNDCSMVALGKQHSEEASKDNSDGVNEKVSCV
Method in brief: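 Antagonist-mode intracellular calcium assay: DOI (4 nM) added after 5 min compound pre-incubation at room temperature to dye-loaded HTR2A-CHO cells. Fluorescence followed for 3 min, sampled every second.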

[12] = molecular target: Muscarinic acetylcholine receptor M1 (Homo sapiens) (UniProt P11229); assay: Cholinergic receptor muscarinic 1 (CHRM1) small molecule antagonists, cell-based qHTS assay (AID 1963588); note: nearly all actives have a fitted effect of over 40% in size; note: potency is the fitted concentration of half-maximal effect
Sequence of Muscarinic acetylcholine receptor M1 (Homo sapiens) (P11229 whole entry, looked up): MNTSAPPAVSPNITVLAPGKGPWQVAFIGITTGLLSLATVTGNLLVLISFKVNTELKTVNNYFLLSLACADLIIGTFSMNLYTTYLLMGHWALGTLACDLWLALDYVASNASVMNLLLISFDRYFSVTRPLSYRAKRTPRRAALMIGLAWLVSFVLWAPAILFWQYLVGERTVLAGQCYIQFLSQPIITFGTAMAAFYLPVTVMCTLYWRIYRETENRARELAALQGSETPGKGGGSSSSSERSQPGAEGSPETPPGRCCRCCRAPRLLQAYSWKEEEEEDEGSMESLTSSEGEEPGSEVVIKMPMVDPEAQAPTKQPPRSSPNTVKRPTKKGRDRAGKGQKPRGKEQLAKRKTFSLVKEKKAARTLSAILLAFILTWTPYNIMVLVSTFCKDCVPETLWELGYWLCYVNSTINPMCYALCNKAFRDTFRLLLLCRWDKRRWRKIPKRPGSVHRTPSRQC
Method in brief: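 CHRM1-CHO calcium-flux assay, antagonist mode. Cells were seeded 18 h, dye-loaded 1 h at 37 C and given compound for 5 min at RT, then acetylcholine was added at 50nM. FDSS fluorescence was read 3 min; 15 concentrations, three runs.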

[13] = molecular target: Muscarinic acetylcholine receptor M1 (Homo sapiens) (UniProt P11229); assay: Cholinergic receptor muscarinic 1 (CHRM1) small molecule agonists, cell-based qHTS assay (AID 1963589); note: nearly all actives have a fitted effect of over 35% in size
Method in brief: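 Human M1 in stable CHO line; 18 h plating, 1 h dye load 37 C; cpd added (agonist mode); Ca2+ fluorescence kinetic read, 1 s intervals; 15 conc, 3 runs.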

[14] = cAMP Responsive Elements (CRE) small molecule antagonists, cell-based qHTS assay (AID 1963591; active = well fitted inhibition curve with a large enough effect in the signal ratio in the repeat runs, not every such curve was filed as active; the % refers to the signal ratio)
Method in brief: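 Beta-lactamase reporter read by FRET substrate (LiveBLAzer B/G) after 2 h at room temperature. CRE-bla HEK293T cells had received compound plus 0.25 uM (final) NKH477 for 3 h at 37 °C.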

[15] = molecular target: Beta-2 adrenergic receptor (Homo sapiens) (UniProt P07550); assay: Adrenergic beta2 receptor (ADRB2) small molecule antagonists, cell-based qHTS assay (AID 1963592); note: series mostly up to about 92 µM; nearly all actives have a fitted effect of over 50% in size
Sequence of Beta-2 adrenergic receptor (Homo sapiens) (P07550 whole entry, looked up): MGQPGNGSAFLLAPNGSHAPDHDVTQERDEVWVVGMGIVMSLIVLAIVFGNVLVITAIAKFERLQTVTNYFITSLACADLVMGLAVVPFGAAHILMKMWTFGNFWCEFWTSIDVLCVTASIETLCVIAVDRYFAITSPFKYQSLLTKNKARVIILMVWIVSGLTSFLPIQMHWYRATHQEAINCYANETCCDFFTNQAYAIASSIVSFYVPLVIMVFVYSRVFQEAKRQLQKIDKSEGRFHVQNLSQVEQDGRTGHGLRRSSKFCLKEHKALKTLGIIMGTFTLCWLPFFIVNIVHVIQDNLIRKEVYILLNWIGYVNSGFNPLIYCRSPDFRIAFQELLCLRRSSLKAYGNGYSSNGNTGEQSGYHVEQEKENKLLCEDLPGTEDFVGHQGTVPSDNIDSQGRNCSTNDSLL
Method in brief: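 Cells (CHO, stable ADRB2 overexpression) incubated 18-20hr at 37C; compounds added from DMSO; agonist mix (1nM isoproterenol, 100uM IBMX, 25uM Ro-20-1724) added; 0.5hr RT; d2-cAMP and anti-cAMP-cryptate added; 1hr RT; 665/615 nm read.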

[16] = molecular target: D(2) dopamine receptor (Homo sapiens) (UniProt P14416); assay: Dopamine D2 receptor (DRD2) small molecule agonists, cell-based qHTS assay (AID 1963594); note: nearly all actives have a fitted effect of over 35% in size
Sequence of D(2) dopamine receptor (Homo sapiens) (P14416 whole entry, looked up): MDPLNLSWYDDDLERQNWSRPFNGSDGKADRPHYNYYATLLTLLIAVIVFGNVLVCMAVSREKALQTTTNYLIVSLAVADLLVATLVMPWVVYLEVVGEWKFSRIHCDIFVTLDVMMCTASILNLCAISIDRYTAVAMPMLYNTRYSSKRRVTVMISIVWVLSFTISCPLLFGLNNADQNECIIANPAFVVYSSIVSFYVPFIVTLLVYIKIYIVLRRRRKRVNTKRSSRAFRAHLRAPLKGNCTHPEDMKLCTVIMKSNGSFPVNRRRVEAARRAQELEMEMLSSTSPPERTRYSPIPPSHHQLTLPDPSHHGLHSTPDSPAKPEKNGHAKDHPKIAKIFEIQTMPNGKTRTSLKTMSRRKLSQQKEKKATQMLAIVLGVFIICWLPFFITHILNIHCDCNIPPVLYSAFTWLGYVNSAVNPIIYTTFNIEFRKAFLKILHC
Method in brief: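 cAMP accumulation in DRD2-HEK293 cells measured by HTRF after 1 h detection; compounds added 10 min before NKH477 (200nM […]) forskolin-analogue stimulation, 30 min at room temperature, with Ro20-1724 present at 0.1 mM final.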

[17] = molecular target: D(2) dopamine receptor (Homo sapiens) (UniProt P14416); assay: Dopamine D2 receptor (DRD2) small molecule antagonists, cell-based qHTS assay (AID 1963595; active = well fitted inhibition curve with a large enough effect in the signal ratio in the repeat runs, with a control signal flat; the % refers to the signal ratio; note: potency is the fitted concentration of half-maximal effect)
Method in brief: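 HTRF cAMP read-out at 665 and 620 nm emission (340 nm excitation). Antagonist mode: compounds were tested against 12 nM quinpirole in DRD2-HEK293 cells, with 200 nM NKH477 raising cAMP and 0.1 mM Ro20-1724 blocking its breakdown.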

[18] = molecular target: 5-hydroxytryptamine receptor 2A (Homo sapiens) (UniProt P28223); assay: 5-hydroxytryptamine receptor 2A (HTR2A) small molecule agonists, cell-based qHTS assay (AID 1963587); note: nearly all actives have a fitted effect of over 30% in size
Method in brief: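 Kinetic calcium-flux fluorescence (2 min, 1 sec intervals) after compound addition in agonist mode. HTR2A-CHO cells were cultured 18 h, then dye-loaded 1 h at 37 C.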

[19] = cAMP Responsive Elements (CRE) small molecule agonists, cell-based qHTS assay (AID 1963590)
Method in brief: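 HEK 293T CRE-bla, 2,000 cells/well, 18 h preincubation 37 C/5% CO2; cpds (DMSO) pinned, 3 h; LiveBLAzer B/G FRET substrate, 2 h RT.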

[20] = molecular target: Beta-2 adrenergic receptor (Homo sapiens) (UniProt P07550); assay: Adrenergic beta2 receptor (ADRB2) small molecule agonists, cell-based qHTS assay (AID 1963593);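 note: CHO cells stably overexpressing human ADRB2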
Method in brief: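 CHO cells stably over-expressing ADRB2 were plated overnight at 37C, then dosed with compounds plus a stimulation mix containing 100uM IBMX and 25uM Ro-20-1724 for 0.5hr at room temperature. cAMP was measured by HTRF competition, 1hr.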
% is set by controls: 0 for no effect and ±100 for the full control effect.

CN1CCN(C2Cc3ccccc3Sc3ccc(Cl)cc32)CC1 (stereo unspecified)
inactive: Potency [2] | Potency [3] | outcome [4] | outcome [5] | Potency [6] | Potency [7] | Potency [8] | Potency [9] | Potency [10] | Potency [13] | Potency [14] | Potency [15] | Potency [16]
active: Potency [1] 29.8 µM | Potency [11] 0.041 µM | Potency [12] 0.065 µM | Potency [17] 0.133 µM

CCCCCCC1CCCC(=O)O1 (stereo unspecified)
inactive: Potency [1] | Potency [2] | Potency [3] | outcome [4] | outcome [5] | Potency [6] | Potency [7] | Potency [8] | Potency [9] | Potency [10] | Potency [11] | Potency [13] | Potency [15] | Potency [16] | Potency [17]

OCC(O)[C@@H](O)[C@H](O)[C@H](O)CO[C@H]1O[C@H](CO)[C@@H](O)[C@H](O)[C@H]1O (stereo partly specified)
inactive: Potency [1] | Potency [2] | Potency [3] | outcome [4] | outcome [5] | Potency [6] | Potency [7] | Potency [8] | Potency [9] | Potency [10] | Potency [18] | Potency [12] | Potency [13] | Potency [19] | Potency [14] | Potency [15] | Potency [20] | Potency [17]

CCCCOC(=O)C(C)Oc1ccc(Oc2ccc(C(F)(F)F)cn2)cc1 (stereo unspecified)
inactive: Potency [1] | Potency [2] | Potency [3] | outcome [4] | outcome [5] | Potency [6] | Potency [7] | Potency [8] | Potency [9] | Potency [10] | Potency [11] | Potency [18] | Potency [13] | Potency [19] | Potency [14] | Potency [15] | Potency [20] | Potency [17]

CCCCC(=O)O[C@]1(C(=O)CO)CC[C@H]2[C@@H]3CCC4=CC(=O)CC[C@]4(C)[C@H]3[C@@H](O)C[C@@]21C
inactive: Potency [1] | Potency [2] | Potency [3] | outcome [4] | outcome [5] | Potency [6] | Potency [7] | Potency [8] | Potency [9] | Potency [10] | Potency [11] | Potency [18] | Potency [13] | Potency [15] | Potency [20] | Potency [16] | Potency [17]

C/C=C/C(=O)Oc1c(CCCCCC(C)C)cc([N+](=O)[O-])cc1[N+](=O)[O-]
active: Potency [1] 17.2 µM | Potency [3] 38.9 µM | Potency [8] 14.5 µM | Potency [9] 40.8 µM | Potency [10] 11.5 µM | Potency [11] 21.1 µM
inactive: Potency [2] | outcome [4] | outcome [5] | Potency [6] | Potency [7] | Potency [13] | Potency [15] | Potency [16] | Potency [17]

O=C1OC(=O)C2CCCCC12 (stereo unspecified)
inactive: Potency [1] | Potency [2] | Potency [3] | outcome [4] | outcome [5] | Potency [6] | Potency [7] | Potency [8] | Potency [9] | Potency [10] | Potency [11] | Potency [18] | Potency [13] | Potency [19] | Potency [14] | Potency [15] | Potency [17]

BrC/C=C/CBr
inactive: activity change, negative = cytotoxicity [1] -3.14% [at 19 µM] | activity, positive = activation [2] -2.5% [at 19 µM] | activity change [3] 0.305% [at 11.8 µM, hits give high values] | activation [4] -0.639% [at 15.8 µM] | activation [5] 0.681% [at 11.8 µM] | activation [6] -4.84% [at 13.5 µM] | activation [7] -1.81% [at 13.6 µM] | activity change, negative = cytotoxicity [8] -4.11% [at 13.5 µM] | activity change, negative = cytotoxicity [9] -2.57% [at 13.5 µM] | activity change, negative = cytotoxicity [10] -2.07% [at 13.5 µM] | activation [18] -0.944% [at 15.9 µM] | activity, negative = inhibition [12] -3.79% [at 12.6 µM] | activation [13] 1.37% [at 15.8 µM] | activation [19] -0.306% [at 19 µM] | activity change, negative = inhibition [14] -2.76% [at 18.9 µM] | activity change, negative = inhibition [15] -26% [at 19 µM] | Potency [20] | activation [16] -0.205% [at 19 µM] | activity change, negative = inhibition [17] 7.87% [at 18.9 µM]
